From PubChem BioAssay
Shown are actives, neighbours in structure and some others; about 6.9% of the full set was active somewhere.
VDR inhibitor – inhibitors of human vitamin D receptor | AID 504847 | hit rate 0.93% among 400,000 | VDR-SRC2-3 peptide fluorescence polarization, 2 h | P11473 | Potency, µM, for the others: max response, negative = inhibition, usual class: inhibitors; also: % is scaled to controls: 0 for no effect and ±100 for the full control effect
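After 23 nl compound addition and a short centrifugation, plates sat for 2 hours at ambient temperature; polarization of fluorescence then indicated loss of VDR binding to peptide SRC2-3.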
BAZ2B block – blocks human BAZ2B; Q9UIF8; AlphaScreen BAZ2B-H3K14Ac peptide displacement; Potency, µM (series often up to 114 µM), for inactives: top-dose activity change, negative = inhibition, hits mostly inhibitors; hit rate 4.4% among 360,000; AID 504333; also: % is scaled to controls: 0 for no effect and ±100 for the full control effect; nearly all actives have a fitted effect of over 60% in size
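BAZ2B (50 nM) with biotin-H3(5-23)K14Ac peptide (50 nM) in PBS pH 7.4, 0.01% Tween-20, preformed 30 min, then compound 30 min at room temperature; top concentration 110uM. AlphaScreen streptavidin donor/nickel chelate acceptor beads (10 ug/mL final), 20 min dark, signal read.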
PLK1 PBD block – blocks phosphopeptide binding to human PLK1 polo-box domain; P53350; Plk1 PBD binding of FITC phosphopeptide, fluorescence polarization; Potency, µM, without a hit: max response, negative = inhibition, actives largely listed as inhibitors; hit rate 2.8% among 360,000; also: series mostly up to about 57 µM; % is scaled to controls: 0 for no effect and ±100 for the full control effect; nearly all actives have a fitted effect of over 65% in size
JMJD2A Tudor inh – JMJD2A Tudor domain (human) inhibition. O75164. AlphaScreen JMJD2A-Tudor / H3K4me3 peptide binding. Potency, µM (highest dose often 114 µM), for the others: at the highest dose activity change, negative = inhibition, actives largely listed as inhibitors. hit rate 4.4% among 390,000; also: % is scaled to controls: 0 for no effect and ±100 for the full control effect; nearly all actives have a fitted effect of over 50% in size
L3MBTL1 block – inhibitors of human L3MBTL1; Q9Y468; AlphaScreen L3MBTL1–H3K9me1 peptide binding; Potency, µM (top dose mostly 57.1 µM), for inactives: at the highest dose activity, negative = inhibition, actives largely listed as inhibitors; hit rate 0.66% among 230,000; AID 485360; also: % is scaled to controls: 0 for no effect and ±100 for the full control effect; nearly all actives have a fitted effect of over 60% in size
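Displacement of a biotinylated histone H3(1-15) peptide monomethylated at Lys9 (75 nM) from L3MBTL1 (50 nM) was measured by AlphaScreen after a 30 min room-temperature compound incubation; cefsulodin titration served as intraplate control.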
HP1b chromo inh – blocks HP1-beta chromodomain binding to methylated histone tails; Potency, µM (series often up to 114 µM), inactives show at the highest dose activity change, negative = inhibition, usual class: inhibitors; P83916; AID 540317; hit rate 0.56% among 390,000; AlphaScreen HP1-beta / biotin-H3K9me3 peptide binding; also: nearly all actives have a fitted effect of over 70% in size
Target sequence (P83916 whole entry, looked up): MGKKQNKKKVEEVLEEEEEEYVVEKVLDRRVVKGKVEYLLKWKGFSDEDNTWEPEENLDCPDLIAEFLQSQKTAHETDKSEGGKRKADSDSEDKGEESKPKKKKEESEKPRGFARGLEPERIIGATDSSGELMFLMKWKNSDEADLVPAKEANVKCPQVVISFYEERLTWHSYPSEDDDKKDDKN
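Compound inhibition of the preformed complex between 50 nM HP1-beta and 50 nM biotinylated H3K9me3 peptide was read by AlphaScreen. Buffer was PBS pH 7.4 with 0.01% Tween-20. Incubations ran 30 min at room temperature, with 10 ug/mL donor/acceptor beads.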
Numbers without * were called inactive; ? = inconclusive; / = no result shown; [ ] = another dose, or the depositor's remark. Calls follow the shape of the dose curve; as a rule, active = well fitted curve in the direction sought with a large enough effect; inconclusive = small, poorly fitted or top-dose-only effect, or another doubt; inactive = no such curve, though single readings can be large; an effect the other way counts as inactive or inconclusive. Potency is read from the fitted curve at half-maximal effect.

SMILES	VDR inhibitor	BAZ2B block	PLK1 PBD block	JMJD2A Tudor inh	L3MBTL1 block	HP1b chromo inh
Cc1ccc(Cl)cc1NC(=S)N(CCCN1CCN(C)CC1)Cc1cccs1	6.9%	-19.2%	-5.6%	-19.8%	-8.8%	-2.6%
CC12CCC(C(=O)NCc3cccnc3)(OC1=O)C2(C)C (stereo not drawn)	5.3%	0.4%	-0.7%	-9.7%	9.2%[11.4 µM]	7.8%
Cc1ccccc1NC(=S)N(CCCN1CCOCC1)Cc1ccccn1	-9.2%	-2.9%	-9.0%	3.55µM*	-3.1%	-6.4%
NNC(=S)Nc1c(F)cc(F)cc1Br	1.3%	14.6%	-12.0%	-27.6%	8.0%	14.7%
Cc1nn(Cc2cccc(C(=O)O)c2)c(C)c1[N+](=O)[O-]	-7.2%	-12.3%	2.2%	-8.5%	3.5%	30.2%
COc1ccc(OC)c(NC(=O)CCN2CCCC(C)C2)c1 (stereo not drawn)	-14.3%	8.2%	-1.5%	-17.3%	-6.7%	24.4%
CC(=O)c1ccc(NC(=O)CSc2nnc(Cc3cccn3C)n2-c2ccc(F)cc2)cc1	-10.7%	50.1µM*	-19.3%	?	/	-8.1%
Cc1ncc(CN2CCCC(C(=O)Nc3ccc(-c4ccco4)cc3)C2)cn1 (stereo not drawn)	-10.2%	79.4µM*	-12.9%	-24.3%	/	13.8%[57 µM]
C/C(CC(C)C)=N\NS(=O)(=O)c1ccc(C)c([N+](=O)[O-])c1	-21.0%	12.2%	29.9µM*	?	7.1%	-12.2%
Cc1ccc(SC2=C(Sc3ccc(C)cc3)C(=O)c3ccccc3C2=O)cc1	?	3.55µM*	1.68µM*	3.55µM*	?	3.55µM*
S=c1[nH]nc(-c2cccnc2)n1/N=C/C=C/c1ccccc1	-19.4%	-33.0%	-16.3%	7.08µM*	-8.4%	-18.9%
[O-]/C(=C(\C(=S)Nc1cccc2ccccc12)[n+]1ccccc1)c1ccc(Cl)s1	-27.9%	35.5µM*	-3.8%	?	?	?
O=C(Nc1cc(Cl)ccc1Cl)c1ccco1	-6.4%	-0.8%	5.3%	2.7%	0.2%[2.29 µM]	34.7%
O=c1c(Cl)c(NCCCO)cnn1-c1nc2ccccc2[nH]1	-16.3%	50.1µM*	13.4µM*	-21.2%[11.4 µM]	-9.2%	-0.7%
CC1=CC(c2ccccc2)n2nc(NC(=O)CCC(=O)O)nc2N1 (stereo not drawn)	7.0%	?	-14.8%	?	-8.6%	-13.5%
COc1ccc(CCN2CC(C(=O)NCCc3cnn(C)c3)CCC2=O)cc1 (stereo not drawn)	?	-5.3%[57.1 µM]	11.9µM*	20µM*	/	21.9%
Cc1ccc(N2C(S)=C(C#N)C(=O)NC2c2cccs2)cc1 (stereo not drawn)	25.1µM*	-29.4%	26.7µM*	-26.5%	-7.1%	-1.0%
COc1cc(C(=O)N/C(=C\c2cn(C)c3ccccc23)C(=O)NCCCN2CCOCC2)cc(OC)c1OC	?	-30.3%	16.8µM*	?	/	22.8%
Cc1nc(Nc2ccccc2)sc1C	2.0%	?	-6.8%	?	-18.1%	-5.1%
C=CCn1c(O)c(N=NC(=S)Nc2ccc(OC)c(Cl)c2)c2ccccc21	-9.0%	7.94µM*	-8.5%	?	-24.5%	?
CCC(C)c1ccccc1OCCOCCN1CCCC1 (stereo not drawn)	-4.0%	?	-2.9%	2.51µM*	-7.6%	?
COc1ccc(S(=O)(=O)Nc2ccc3c(c2)C(=O)N([C@@H](C)CO)C[C@H](C)[C@H](CN(C)S(=O)(=O)c2ccc(F)cc2)O3)cc1	3.5%	/	-15.3%	-32.9%	-11.3%	20.8%
CS(=O)(=O)N1CCN(CC(=O)NC2CCCCC2)CC1	2.8%	-3.9%	-10.1%	-13.4%	4.2%	-7.5%
N[C@H](Cc1ccc(O)cc1)C(=O)O	8.3%	/	/	/	/	/
Cc1nc(SCC(=O)N(CC(C)C)C2CCS(=O)(=O)C2)c(C#N)c(C)c1C (stereo not drawn)	-8.7%	9.5%	-3.3%	-5.5%	-2.9%	40.1%
CCC(CO)Oc1cc(NCc2ccc(C)cc2)c2ncn(C(C)C)c2c1 (stereo not drawn)	-11.1%	/	-1.2%	56.2µM*	-13.7%	-3.4%
NNC(=O)Cn1c(-c2ccccn2)nc2ccccc21	8.8%	-3.0%	4.1%	-2.0%	/	15.6%
CCNC(=S)NNc1nc(N2CCOCC2)nc(N2CCOCC2)n1	-26.2%	/	-8.5%	-11.2%	/	-36.6%
